# Of roughly 8,800 targets only a part is listed; those with a hit were picked by preference. About 0.5% of all pairs of compound and target were hits.
# Legend:
# Experiment in all cases: log2 fold change, soluble protein after heating vs DMSO (PISA); higher = thermal stabilisation; K562 lysate, 10 uM; active = over 0.2 and 3.5 SD of the protein, either way, in both replicates (recomputed)
# [1] = compound: NCC(=O)Nc1ccc(-n2nc(C(F)(F)F)cc2-c2ccc3c(ccc4ccccc43)c2)cc1
# How it was run: (§1)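 Quantification was by TMTpro 16plex LC-MS/MS with equalised channel sums, applied to the supernatant after 21,000xg for 90 min. Samples were crude K562 extract at 1 mg/mL protein in PBS pH 7.4 with 1 mM MgCl2, treated with 10 μM compound for 30 min, heated for 3 min across 48°C-58°C, pooled and brought to 0.5% NP-40 at 4°C. Values are log-two fold changes in thermal stability relative to solvent controls, from duplicates.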
# vorinostat = compound: O=C(CCCCCCC(=O)Nc1ccccc1)NO [vorinostat]
# How it was run: as §1
# silmitasertib = compound: O=C(O)c1ccc2c(c1)nc(Nc1cccc(Cl)c1)c1ccncc12 [silmitasertib]
# How it was run: as §1
# [2] = compound: O=C1NC(=O)C(c2cnc3ccccn23)=C1c1cn2c3c(cc(F)cc13)CN(C(=O)N1CCCCC1)CC2
# How it was run: as §1
# entospletinib = compound: c1cn2cc(-c3ccc4cn[nH]c4c3)nc(Nc3ccc(N4CCOCC4)cc3)c2n1 [entospletinib]
# How it was run: as §1
# UniProt Q92947, sequence (Q92947 whole entry, looked up): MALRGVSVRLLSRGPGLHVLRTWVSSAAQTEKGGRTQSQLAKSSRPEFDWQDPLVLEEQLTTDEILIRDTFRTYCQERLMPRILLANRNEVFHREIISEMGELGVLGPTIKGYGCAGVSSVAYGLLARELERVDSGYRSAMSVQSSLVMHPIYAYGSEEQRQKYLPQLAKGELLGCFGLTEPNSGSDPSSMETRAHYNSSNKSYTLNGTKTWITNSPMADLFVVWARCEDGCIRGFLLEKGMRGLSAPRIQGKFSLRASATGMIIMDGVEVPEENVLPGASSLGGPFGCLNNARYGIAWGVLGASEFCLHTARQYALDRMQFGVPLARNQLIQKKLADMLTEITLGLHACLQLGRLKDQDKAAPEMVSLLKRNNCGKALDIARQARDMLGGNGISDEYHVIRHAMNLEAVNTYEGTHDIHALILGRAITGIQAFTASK
# UniProt Q6Y7W6, sequence (Q6Y7W6 whole entry, looked up): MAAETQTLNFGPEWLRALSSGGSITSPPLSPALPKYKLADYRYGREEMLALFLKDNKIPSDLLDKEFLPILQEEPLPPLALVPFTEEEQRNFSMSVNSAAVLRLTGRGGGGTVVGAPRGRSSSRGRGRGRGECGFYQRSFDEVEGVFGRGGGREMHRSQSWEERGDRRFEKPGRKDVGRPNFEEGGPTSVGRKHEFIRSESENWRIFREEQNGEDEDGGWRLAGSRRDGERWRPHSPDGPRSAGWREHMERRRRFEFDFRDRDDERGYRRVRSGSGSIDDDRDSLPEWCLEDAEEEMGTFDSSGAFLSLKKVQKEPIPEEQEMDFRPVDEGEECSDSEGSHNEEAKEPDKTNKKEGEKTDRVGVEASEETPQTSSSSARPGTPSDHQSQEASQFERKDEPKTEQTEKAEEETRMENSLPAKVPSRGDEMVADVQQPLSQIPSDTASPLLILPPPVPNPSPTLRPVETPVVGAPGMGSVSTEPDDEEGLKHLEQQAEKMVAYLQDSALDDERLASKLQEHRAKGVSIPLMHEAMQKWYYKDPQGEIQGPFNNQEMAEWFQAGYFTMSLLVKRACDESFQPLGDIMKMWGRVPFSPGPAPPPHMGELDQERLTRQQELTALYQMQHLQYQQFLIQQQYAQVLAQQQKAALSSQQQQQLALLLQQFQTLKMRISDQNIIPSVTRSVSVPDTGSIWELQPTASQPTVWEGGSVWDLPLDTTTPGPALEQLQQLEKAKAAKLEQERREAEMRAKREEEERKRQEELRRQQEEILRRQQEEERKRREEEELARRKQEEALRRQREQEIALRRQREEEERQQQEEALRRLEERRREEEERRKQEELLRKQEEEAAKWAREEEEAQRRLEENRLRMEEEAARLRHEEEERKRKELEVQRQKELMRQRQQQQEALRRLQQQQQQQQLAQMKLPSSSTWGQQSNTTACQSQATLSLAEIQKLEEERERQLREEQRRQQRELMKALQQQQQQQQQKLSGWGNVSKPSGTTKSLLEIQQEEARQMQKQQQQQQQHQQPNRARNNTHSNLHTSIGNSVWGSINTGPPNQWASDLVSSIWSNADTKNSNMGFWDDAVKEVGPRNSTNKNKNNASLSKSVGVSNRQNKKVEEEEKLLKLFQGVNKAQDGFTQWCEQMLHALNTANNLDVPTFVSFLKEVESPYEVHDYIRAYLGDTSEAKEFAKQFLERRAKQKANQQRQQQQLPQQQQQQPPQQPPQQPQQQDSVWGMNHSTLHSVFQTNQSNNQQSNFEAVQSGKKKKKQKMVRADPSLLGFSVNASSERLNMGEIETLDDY
# UniProt Q6P2E9, sequence (Q6P2E9 whole entry, looked up): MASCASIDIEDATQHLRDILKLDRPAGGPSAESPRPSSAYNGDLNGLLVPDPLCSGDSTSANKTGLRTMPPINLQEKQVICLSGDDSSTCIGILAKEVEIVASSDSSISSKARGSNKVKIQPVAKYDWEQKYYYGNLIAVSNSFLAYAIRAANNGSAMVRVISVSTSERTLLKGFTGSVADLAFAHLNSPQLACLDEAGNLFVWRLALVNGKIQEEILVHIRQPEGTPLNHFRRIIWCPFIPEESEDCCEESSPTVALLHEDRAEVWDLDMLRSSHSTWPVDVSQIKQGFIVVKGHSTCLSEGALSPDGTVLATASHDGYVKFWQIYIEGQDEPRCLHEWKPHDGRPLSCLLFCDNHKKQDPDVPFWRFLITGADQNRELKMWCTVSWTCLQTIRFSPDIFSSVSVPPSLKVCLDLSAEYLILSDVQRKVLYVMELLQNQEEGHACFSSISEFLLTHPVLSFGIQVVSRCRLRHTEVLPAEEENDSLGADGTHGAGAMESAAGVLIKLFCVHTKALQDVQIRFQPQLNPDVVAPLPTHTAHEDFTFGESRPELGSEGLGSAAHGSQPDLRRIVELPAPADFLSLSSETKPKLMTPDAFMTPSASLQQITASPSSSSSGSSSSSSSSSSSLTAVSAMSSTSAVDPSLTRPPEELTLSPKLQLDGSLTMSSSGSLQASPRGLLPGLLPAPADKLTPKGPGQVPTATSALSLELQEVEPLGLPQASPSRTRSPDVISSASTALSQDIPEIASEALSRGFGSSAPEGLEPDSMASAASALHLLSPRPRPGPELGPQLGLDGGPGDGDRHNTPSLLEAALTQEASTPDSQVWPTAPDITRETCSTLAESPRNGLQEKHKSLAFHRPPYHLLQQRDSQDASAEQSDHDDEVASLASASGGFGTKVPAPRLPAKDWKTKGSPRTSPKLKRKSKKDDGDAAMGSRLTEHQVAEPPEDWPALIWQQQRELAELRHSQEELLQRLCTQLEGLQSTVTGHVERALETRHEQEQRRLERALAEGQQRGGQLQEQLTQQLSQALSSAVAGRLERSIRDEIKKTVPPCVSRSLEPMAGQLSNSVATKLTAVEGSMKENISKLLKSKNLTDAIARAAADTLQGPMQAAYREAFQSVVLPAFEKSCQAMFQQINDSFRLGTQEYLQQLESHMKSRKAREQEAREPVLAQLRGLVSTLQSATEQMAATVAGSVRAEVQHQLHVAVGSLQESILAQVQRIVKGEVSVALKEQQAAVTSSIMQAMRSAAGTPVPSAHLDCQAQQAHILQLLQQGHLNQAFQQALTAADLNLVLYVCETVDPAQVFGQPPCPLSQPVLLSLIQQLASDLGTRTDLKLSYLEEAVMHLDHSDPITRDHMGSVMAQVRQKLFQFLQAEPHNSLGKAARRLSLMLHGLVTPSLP
Target,log2 fold change [1],log2 fold change (vorinostat),log2 fold change (silmitasertib),log2 fold change [2],log2 fold change (entospletinib)
EDC4 (UniProt Q6P2E9),0.045 (inactive),-0.453 (active),0.011 (inactive),0.004 (inactive),0.02 (inactive)
GCDH (UniProt Q92947),0.004 (inactive),0.34 (active),0.161 (inactive),0.187 (inactive),0.046 (inactive)
GIGYF2 (UniProt Q6Y7W6),-0.001 (inactive),-0.252 (active),-0.007 (inactive),-0.042 (inactive),0.017 (inactive)
